Results taken from PubChem BioAssay AID504773 (Broad Institute, 2011).
Results with a measured potency or affinity are listed apart. Active and inactive are the calls of the source.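 How the source made its calls: active means polarization signal falls with dose and the fitted half-maximal concentration is at or below ten times the sample's top valid dose; inconclusive means flat curve at 30 to 70% inhibition, or poor fit; inactive means signal rises, flat within 30%, or potency beyond limit.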

Molecular target: Golgi-associated PDZ and coiled-coil motif-containing protein (Homo sapiens) (UniProt Q9HD26)
Assay: CAL PDZ peptide-binding inhibitors, dose response, biochemical, fluorescence polarization, Cerulean-tagged CAL PDZ, cherry-picks (AID 504773)

Row | SMILES | outcome
1 | Cn1c(=O)c2c(nc(SCC(=O)NCC3CCCO3)n2Cc2ccc(F)cc2)n(C)c1=O (configuration not stated) | inactive
2 | CN(C)c1ccc(C(=O)OCC(=O)NC2CCCCCC2)cc1 | inactive
3 | OCC1(CCOc2ccccc2)CCN(CCCn2cccn2)CC1 | inactive
4 | CC12CCC(C(=O)N(CCCN3CCN(Cc4ccccc4)CC3)C1=O)C2(C)C (configuration not stated) | inactive
5 | c1cc(-c2nnc(-c3ccncc3)o2)ccn1 | inactive
6 | CCc1nnc(NS(=O)(=O)c2ccc(NC(=O)CCC(=O)O)cc2)s1 | inactive
7 | O=C(NCCc1cnc[nH]1)c1cccs1 | inactive
8 | O=C(NC1(C(F)(F)F)NC(=O)N(C2CCCCC2)C1=O)C1CC1 (configuration not stated) | inactive
9 | CCOc1ccc(N(CC(=O)N2CCN(Cc3ccccc3)CC2)S(C)(=O)=O)cc1 | inactive
10 | CC1CCN(c2nc3c(c(=O)n(C)c(=O)n3C)n2CCSc2nc3ccccc3s2)CC1 | inactive
11 | O=C(NCc1ccccc1)c1cc2ccc(O)cc2oc1=O | inactive
12 | CCN(CC)S(=O)(=O)c1ccc(/C=C/C(=O)OCC(=O)N(C)C)cc1 | inactive
13 | COCCOC(=O)c1c(C)oc2ccc(OS(C)(=O)=O)cc12 | inactive
14 | CCOC(=O)CCC(=O)Nc1ccc(S(=O)(=O)N2CCC(C)CC2)cc1 | inactive
15 | COc1ccc(C2/C(=C(/O)c3ccc(C)cc3)C(=O)C(=O)N2C)c(OC)c1 (configuration not stated) | inactive
16 | Cc1cccc(NC(=O)Cn2cnc3c(oc4ccccc43)c2=O)c1C | inactive
17 | CN(C)C1(CNC(=O)C2CCC(=O)N(CCc3ccc(Cl)cc3)C2)CCCCC1 (configuration not stated) | inactive
18 | CC(NS(=O)(=O)c1ccc(Cl)c(Cl)c1)C(=O)OCC(=O)Nc1ccc2c(c1)OCO2 (configuration not stated) | inactive
19 | O=C(NCc1ccc(Cl)cc1)C(=O)NCC1OCCN1C(=O)c1ccc(Cl)cc1 (configuration not stated) | inactive
20 | Cc1cccc(-n2nc(C)c3c2NC2=C(C(=O)CCC2)C3c2ccccn2)c1 (configuration not stated) | inactive
21 | Cc1ccccc1N1CCN(S(=O)(=O)c2ccccc2)CC1 | inactive
22 | CC(=O)Nc1sc2c(c1C(c1ccccn1)N1CCN(C)CC1)CCCC2 (configuration not stated) | inactive
23 | CCNC(=S)N(CCN(CC)CC)Cc1cc2cc3c(cc2[nH]c1=O)OCCO3 | inactive
24 | Cc1ccc(-c2nc3ccccc3c(=O)o2)cc1 | inactive
25 | CCCOc1ccc(CC(=O)N/N=C\c2ccc(F)cc2)cc1 | inactive
26 | COc1ccc(-n2c(=S)[nH]c3c(sc(=S)n3-c3ccccc3)c2=O)c(OC)c1 | inactive
27 | CCCOc1ccc(S(=O)(=O)Nc2ccccn2)c2ccccc12 | inactive
